Calls of active or inactive are those of the source. Rule for the calls: active = hit-call score of the fitted dose curve at least 0.9, where 1 is the maximum; inactive = score below 0.9.

This note sets out measurements from PubChem BioAssay AID2284134 (EPA ToxCast).

For this test, the target named is human PKD2 (PRKD2) CAMK Kinase, PRKD2 (gene 25865) (UniProt Q9BZL6). In words: ERF_KP_ENZ_hPKD2: Eurofins (ERF) Enzymatic Radiometric [10 uM ATP] KinaseProfiler LeadHunter Assay for human PKD2 (PRKD2) CAMK Kinase. The protocol: ERF_KP_ENZ_hPKD2 is a biochemical, single-readout assay that uses extracted gene-proteins in a cell-free assay. Measurements were taken 0.66 hour after chemical dosing in a 96-well plate. See PKD2 Human Protein Ser/Thr Kinase Enzymatic Radiometric Assay [10 uM ATP], KinaseProfiler.ERF_KP_ENZ_hPKD2 is an assay component calculated from the ERF_KP_ENZ_hPKD2 assay. It is designed to measure enzyme activity using a type of enzyme reporter as detected by scintillation counting with radiometry technology.Data from the assay component ERF_KP_ENZ_hPKD2 was analyzed at the assay endpoint, ERF_KP_ENZ_hPKD2, in the positive analysis fitting direction relative to DMSO as the negative control and baseline of activity. Using a type of enzyme reporter, loss-of-signal activity can be used to understand changes in enzymatic activity as they relate to gene PRKD2. To generalize the intended target to other relatable targets, this assay endpoint is annotated to the kinase intended target family, where the subfamily is serine/threonine kinase.
Chain of human PKD2 (PRKD2) CAMK Kinase, PRKD2 (gene 25865) (Q9BZL6 whole entry, looked up): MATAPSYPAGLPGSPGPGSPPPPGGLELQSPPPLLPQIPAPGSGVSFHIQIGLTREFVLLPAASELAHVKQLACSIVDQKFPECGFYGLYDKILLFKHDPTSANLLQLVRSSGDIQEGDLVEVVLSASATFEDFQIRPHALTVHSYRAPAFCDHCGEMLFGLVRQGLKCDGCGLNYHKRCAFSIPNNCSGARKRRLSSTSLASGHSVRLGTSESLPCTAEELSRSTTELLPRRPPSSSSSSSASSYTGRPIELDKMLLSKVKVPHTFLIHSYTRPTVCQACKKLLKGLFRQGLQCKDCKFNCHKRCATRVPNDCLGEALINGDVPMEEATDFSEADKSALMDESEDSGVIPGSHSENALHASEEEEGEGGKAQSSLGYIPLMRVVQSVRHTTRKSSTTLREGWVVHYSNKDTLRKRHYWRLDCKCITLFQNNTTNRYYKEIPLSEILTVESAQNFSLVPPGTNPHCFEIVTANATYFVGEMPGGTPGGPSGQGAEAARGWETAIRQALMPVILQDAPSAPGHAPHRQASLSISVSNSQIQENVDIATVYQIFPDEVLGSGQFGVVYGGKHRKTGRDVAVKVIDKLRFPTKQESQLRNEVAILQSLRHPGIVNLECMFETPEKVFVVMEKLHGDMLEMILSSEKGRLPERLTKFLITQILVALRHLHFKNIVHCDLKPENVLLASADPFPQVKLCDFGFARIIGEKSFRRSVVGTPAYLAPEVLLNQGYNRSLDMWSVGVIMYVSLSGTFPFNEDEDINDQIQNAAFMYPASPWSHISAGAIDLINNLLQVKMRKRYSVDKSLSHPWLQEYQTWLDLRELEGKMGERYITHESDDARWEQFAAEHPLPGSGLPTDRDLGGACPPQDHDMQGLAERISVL
PKD2 (h) is incubated with 20 mM HEPES pH 7.4, 0.03% Triton X-100, 30 uM […], 10 mM MgAcetate and [gamma-33P]-ATP (specific activity and concentration as required). The reaction is initiated by the addition of the Mg/ATP mix. After incubation for 40 minutes at room temperature, the reaction is stopped by the addition of phosphoric acid to a concentration of 0.5%. […]
Regarding `O=C(/C=C/c1ccc(O)cc1)CC(=O)/C=C/c1ccc(O)cc1`, the AC50 is 0.3 nM (active).

One may read the AC50 as the midpoint of the concentration-response curve, whichever way the signal moves.
